# From PubChem
# In the library only some 3.5% were active in any assay of this set; here they are far more common.
# MBD2 inh: inhibitors of MBD2 binding to methylated DNA, primary screen, biochemical, TR-FRET, DNA-binding domain, human | actives 0.31% (n = 370,000) | inhibition, % at 4.4 µM | MBD2 binding to methylated oligonucleotide | Methyl-CpG-binding domain protein 2 (Homo sapiens), Q9UBB5; in the data active = inhibition above about 13%
# LEDGF integ inh: blockers of LEDGF/p75-dependent integrase strand transfer – biochemical, TR-FRET, high throughput, primary screen | inhibition, % at 3.7 µM | actives 0.64% (n = 370,000) | TR-FRET IN-LEDGF/p75 DNA integration, Eu/Cy5 | HIV-1 integrase (with human LEDGF/p75);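 active = inhibition above the screen-wide mean plus 3 SD, cut at about 13% in these data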;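 note: signal is the Cy5 over europium emission ratio at 671 and 618 nm; 0% = plate median of compound wells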
# rCAG RNA binder: binders of r(CAG) RNA repeats, primary screen, biochemical, fluorescence. r(CAG) RNA repeat, TO-PRO-1 dye displacement fluorescence. inhibition, % at 3 µM. actives 1.3% (n = 370,000). AID 651821, 2012;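 active = inhibition above the plate cutoff, the mean of all test compounds on that plate plus 3 SD, cut at about 35% in these data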;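 note: 0% = DMSO alone and 100% = 100 µM mitoxantrone as full dye displacement; higher means more dye released from RNA so lower well fluorescence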
# PG9 binder: binders of HIV-1 gp120 antibody PG9, primary screen, biochemical, TR-FRET; HIV-1 gp120 / PG9 antibody interaction; inhibition, % at 6.7 µM; TR-FRET gp120-PG9 antibody binding; AID 624416, 2012; actives 0.43% (n = 360,000); in the data active = inhibition above about 8.5%
# UHRF1 binding: UHRF1 methylated DNA binding inhibitors, primary screen, counter-screen for MBD2 inhibitor project, biochemical, TR-FRET, human UHRF1, single concentration; UHRF1 binding to methylated oligo; inhibition, % at 4.4 µM; actives 0.75% (n = 370,000); E3 ubiquitin-protein ligase UHRF1 (Homo sapiens), Q96T88; in the data active = inhibition above about 21%;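 note: UHRF1 SRA domain binding a hemimethylated CpG hairpin DNA probe; 0% = median of test compound wells and 100% = reference inhibitor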
# Target sequence (Q96T88 whole entry, looked up, the tested form may be a part): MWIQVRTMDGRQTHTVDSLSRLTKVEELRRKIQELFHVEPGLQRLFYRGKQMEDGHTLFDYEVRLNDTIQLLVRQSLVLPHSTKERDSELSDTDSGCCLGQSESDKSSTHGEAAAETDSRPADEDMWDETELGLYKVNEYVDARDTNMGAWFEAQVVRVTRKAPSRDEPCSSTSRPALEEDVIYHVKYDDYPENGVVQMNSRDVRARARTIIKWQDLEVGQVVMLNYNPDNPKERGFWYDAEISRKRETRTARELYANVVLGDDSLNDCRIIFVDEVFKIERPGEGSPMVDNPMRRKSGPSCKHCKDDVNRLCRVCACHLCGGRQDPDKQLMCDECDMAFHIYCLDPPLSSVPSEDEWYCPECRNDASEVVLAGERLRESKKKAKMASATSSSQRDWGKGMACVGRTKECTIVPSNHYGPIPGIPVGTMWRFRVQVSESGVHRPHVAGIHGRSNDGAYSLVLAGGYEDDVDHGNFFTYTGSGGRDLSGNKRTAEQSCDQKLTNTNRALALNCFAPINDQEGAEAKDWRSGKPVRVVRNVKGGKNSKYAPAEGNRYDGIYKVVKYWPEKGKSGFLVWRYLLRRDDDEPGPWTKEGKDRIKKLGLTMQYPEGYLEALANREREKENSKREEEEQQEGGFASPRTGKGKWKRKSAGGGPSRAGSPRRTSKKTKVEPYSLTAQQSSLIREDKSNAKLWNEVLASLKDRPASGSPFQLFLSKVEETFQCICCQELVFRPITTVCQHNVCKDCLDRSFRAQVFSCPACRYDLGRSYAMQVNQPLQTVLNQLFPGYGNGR
# DNMT1 inh: human DNMT1 methyltransferase inhibitors, primary screen, biochemical, molecular beacon, fluorescence, HinP1I cleavage, uHTS; DNA (cytosine-5)-methyltransferase 1 (Homo sapiens), P26358; actives 0.83% (n = 360,000); inhibition (reported as % activation of signal), % at 10 µM; in the data active = inhibition above about 50%
# rCAG binder conf: small molecules binding CAG repeat RNA – biochemical, fluorescence, confirmation. actives 70% (n = 4,300). r(CAG) RNA repeat, TO-PRO-1 dye displacement fluorescence. inhibition, % at 3 µM. shares compounds with rCAG RNA binder;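 active = inhibition above a per-plate cutoff, the mean inhibition of sample wells plus 3 SD, cut at about 35% in these data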;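 note: loss of TO-PRO-1 fluorescence as compound displaces dye from 1x1 AA loop RNA; 0% = DMSO only wells and 100% = 100 µM mitoxantrone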
# DNA CAG counter: displacement of TO-PRO-1 from CAG DNA duplex, counter-screen for rCAG RNA repeat binder project, biochemical, fluorescence, TO-PRO-1 dye, d(CAG) DNA oligo; shares compounds with rCAG RNA binder; d(CAG) DNA oligo TO-PRO-1 dye displacement; inhibition, % at 3 µM; actives 94% (n = 4,300);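 active = inhibition above its plate's cutoff, the mean test-well inhibition plus 3 SD, cut at about 4.8% in these data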;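 note: 0% = DNA dye mix with DMSO and 100% = 100 µM mitoxantrone; hits displace the dye from DNA and so lower well fluorescence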
# Starred values were filed as active, the others as inactive; · = no result shown.
SMILES,MBD2 inh,LEDGF integ inh,rCAG RNA binder,PG9 binder,UHRF1 binding,DNMT1 inh,rCAG binder conf,DNA CAG counter
O=C1/C(=C\c2ccccn2)SC(=S)N1c1ccc(S(=O)(=O)Nc2nccs2)cc1,-1,0,65*,-3,-1,-5,83*,52*
COc1ccc(/C=C2/SC(=S)N(c3ccc(S(=O)(=O)Nc4nccs4)cc3)C2=O)cc1,0,2,73*,0,3,-3,77*,44*
CCOC(=O)[C@]12CCCC=C1N(Cc1ccc(OC)cc1)C(=O)[C@@H]2CC(=O)NCc1cccc2ccccc12,-2,6,4,·,-1,·,·,·
Cc1nn(-c2ccccc2)c(Cl)c1/C=C1\SC(=S)N(CCCCCC(=O)O)C1=O,-4,4,33,1,-2,5,·,·
Cc1ccc(S(=O)(=O)NC(=O)C2(C)CCN2C(=O)C2(c3ccc(Cl)cc3)CCC2)cc1 (configuration not stated),-2,5,42*,2,2,4,39*,10.0*
Cc1nn(-c2ccccc2)c(Cl)c1/C=C1\SC(=S)NC1=O,0,0,65*,0,1,1,64*,18*
CC1(C(=O)NS(=O)(=O)c2ccc3c(c2)CCO3)CCN1C(=O)C1(c2ccc(Cl)cc2)CCC1 (configuration not stated),3,0,36*,-2,2,-1,32,4
COc1ccc(C(CC(=O)c2ccc3c(c2)OCO3)C(=O)O)cc1OC (configuration not stated),2,-3,7,-1,-1,-2,·,·
CC1(C(=O)NS(=O)(=O)Cc2ccccc2)CCN1C(=O)C1(c2ccc(Cl)cc2)CCC1 (configuration not stated),3,2,41*,2,20,2,30,6.7*
CC1(C(=O)NS(=O)(=O)c2ccc(Br)cc2)CCN1C(=O)C1(c2ccccc2)CC1 (configuration not stated),-2,-3,23,0,5,4,·,·
CN(Cc1c(C(=O)N/N=C/c2c(F)cccc2Cl)nnn1-c1nonc1N)C1CCCCC1,-4,-5,4,3,-1,23,·,·
CCOc1ccc(NC(=O)CSc2nnc(CNC(=O)c3cccs3)o2)cc1,1,-1,1,0,0,2,·,·
Cc1cccc(S(=O)(=O)NC(=O)C2(C)CCN2C(=O)Cc2ccc(C(C)(C)C)cc2)c1 (configuration not stated),-6,6,40*,3,0,-2,34,7.5*
CC1(C(=O)NS(=O)(=O)c2ccccc2)CCN1C(=O)C1(c2ccc(Cl)cc2)CC1 (configuration not stated),2,-3,16,-1,3,0,·,·
CC1(C(=O)NS(=O)(=O)c2ccc(Cl)cc2)CCN1C(=O)C1(c2ccccc2)CCCC1 (configuration not stated),0,3,50*,-2,-1,3,40*,12*
COC(=O)c1ccc(Cn2cc(C(F)(F)F)ccc2=O)cc1,0,7,-2,-1,1,1,·,·
CC(C)(C)c1ccc(CC(=O)N2CCC2(C)C(=O)NS(=O)(=O)c2ccccc2)cc1 (configuration not stated),2,-1,25,-1,2,-1,·,·
COC(=O)c1cc(=O)n(-c2ccc(C(F)(F)F)cc2)[nH]1,5,-2,61*,-2,2,4,5,3
Cc1cccc(S(=O)(=O)NC(=O)C2(C)CCN2C(=O)Cc2ccc(-c3ccccc3)cc2)c1 (configuration not stated),4,-1,53*,-1,0,6,49*,15*
CC1(C(=O)NS(=O)(=O)c2ccc(C#N)cc2)CCN1C(=O)C1(c2ccc(Cl)cc2)CC1 (configuration not stated),-3,4,17,0,0,-1,·,·
CCOC(=O)C1=C(O)/C(=C/c2ccc(OCC(=O)O)c(OC)c2)SC1=Nc1ccc(OC)cc1,2,7,52*,-4,2,0,65*,20*
CC1(C(=O)NS(=O)(=O)c2ccc(Cl)cc2)CCN1C(=O)C1(c2ccc(Cl)cc2)CCC1 (configuration not stated),-1,-2,55*,0,0,3,56*,18*
Cc1ccc(/C=C2/SC(=S)N(c3ccc(S(=O)(=O)Nc4nccs4)cc3)C2=O)cc1,5,1,42*,0,5,0,82*,49*
COc1ccc2oc3c(ccc[n+]3C)c(=O)c2c1,-1,4,2,0,1,-1,·,·
CCN1CCC[C@H]1CNCCCn1cnc2c(SC)ncnc21,-1,3,4,-1,0,-1,·,·
Cc1ccc(N2C(=O)/C(=C/c3cccnc3)SC2=S)cc1,5,-2,1,0,1,-3,·,·
O=C(NNC(=O)c1ccc(F)cc1F)c1ccc(-n2cnnn2)cc1,1,-1,0,0,-2,0,·,·
CC(C)(C)c1ccc(S(=O)(=O)NC(=O)C2(C)CCN2C(=O)C2(c3ccccc3)CC2)cc1 (configuration not stated),1,-2,47*,0,-3,-4,40*,10*
CCc1cc(C(=O)N=Nc2c(O)[nH]c3ccc([N+](=O)[O-])cc23)c2ccccc2n1,-7,2,42*,-2,-2,-24,35*,22*
Cc1ccc(S(=O)(=O)NC(=O)C2(C)CCN2C(=O)C2(c3ccc(Cl)cc3)CC2)cc1 (configuration not stated),0,-4,57*,1,-1,2,29,5.7*
